Results as given in PubChem BioAssay (Tox21).
Results filed as inconclusive are left out. Calls of active or inactive are those of the source. Calls follow the shape of the dose curve; as a rule, active = well fitted cell-killing curve with a large enough effect in the repeat runs; inconclusive = weak or mixed curves, or effect the other way; inactive = flat fitted curve, though single readings scatter.

Assay: qHTS RealTime-Glo MT Cell Viability Assay in HepG2 cells - 0 hour (AID 1224889); also: nearly all actives have a fitted effect of over 50% in size
Conditions: RealTime-Glo luminescence; series mostly up to 76.8 µM; activity change, negative = cytotoxicity: at the top concentration
How it was run: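 qHTS, HepG2, 600 cells/well, RealTime-Glo (NanoLuc + prosubstrate) added with cells; 5 h preincubation; DMSO compound addition; 37 C; luminescence at 0/8/16/24/32/40 h.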
% is scaled to controls: 0 for no effect and ±100 for the full control effect.

Row | Compound | activity change, negative = cytotoxicity | Potency
1 | N#Cc1ccc(N(CC(N)=O)CC(F)(F)F)cc1C(F)(F)F | -16.1% (inactive) | 
2 | CCCCn1cc[n+](C)c1.[Cl][Fe-]([Cl])([Cl])[Cl] | 10.1% (inactive) | 
3 | O=C(O)[C@H](O)[C@@H](O)C(=O)O | 2.78% (inactive) | 
4 | ClC1=C(Cl)[C@]2(Cl)[C@H]3[C@H]([C@@H]4C=C[C@H]3C4)[C@@]1(Cl)C2(Cl)Cl |  | inactive
5 | CCNc1nc(NC(C)C(C)C)nc(SC)n1 (stereo unspecified) | 0.75% (inactive) | 
6 | [Cl-].[Cl-].[Cl-].[Yb+3] | 5.77% (inactive) | 
7 | CCN(CC)CCc1c[nH]c2ccccc12 | -4.49% (inactive) | 
8 | C#CCO | 8.18% (inactive) | 
9 | CCn1cc[n+](C)c1 (tested in a mixture with another compound) | 2.36% (inactive) | 
10 | CC(=O)[O-].CC(=O)[O-].O.O.[Zn+2] | -12.2% (inactive) | 
11 | Clc1cc(Cl)c(-c2cc(Cl)c(Cl)cc2Cl)cc1Cl | 3.88% [at 35.3 µM] (inactive) | 
12 | O=S(=O)(O)F | -0.772% (inactive) | 
13 | COC(=O)/C=C(\C)OP(=O)(OC)OC | 2.48% (inactive) | 
14 | CNN | -6.01% (inactive) | 
15 | CC[C@H](C)[C@H]1O[C@]2(C=C[C@@H]1C)C[C@@H]1C[C@@H](C/C=C(\C)[C@@H](O[C@H]3C[C@H](OC)[C@@H](O[C@H]4C[C@H](OC)[C@@H](NC)[C@H](C)O4)[C@H](C)O3)[C@@H](C)/C=C/C=C3\CO[C@@H]4[C@H](O)C(C)=C[C@@H](C(=O)O1)[C@]34O)O2 | 2.08% (inactive) | 
16 | COc1c2c(cc3c1OCO3)CCN(C)C2 | -1.36% [at 35.3 µM] (inactive) | 

Row | Compound | activity change, negative = cytotoxicity | Potency
17 | BrCC(Br)(Br)Br | -3.25% (inactive) | 
18 | CCC[CH2][Sn]([CH2]CCC)([CH2]CCC)[CH2]CCC | 1.7% (inactive) | 
19 | O=[N+]([O-])c1cc(C(F)(F)F)c(Cl)c([N+](=O)[O-])c1Nc1ncc(C(F)(F)F)cc1Cl | -14% (inactive) | 
20 | CCCCN(CCCC)C(=S)[S-].CCCCN(CCCC)C(=S)[S-].[Ni+2] | 10.4% [at 35.3 µM] (inactive) | 
21 | CCCCn1cc[n+](C)c1 (tested in a mixture with another compound) | 5.55% (inactive) | 
22 | CCC(C)Br (stereo unspecified) | -0.84% (inactive) | 
23 | CCCCc1ccccc1 | -3.4% (inactive) | 
24 | COP(=S)(OC)Oc1ccc([N+](=O)[O-])c(C)c1 | -21.2% (inactive) | 
25 | CNC(=O)Oc1cc(C)cc(C(C)C)c1 | 0.454% (inactive) | 
26 | CN | 4.71% (inactive) | 
27 | Clc1c(Cl)c(Cl)c(Cl)c(Cl)c1Cl | 6.05% [at 6.97 µM] (inactive) | 
28 | Nc1nc(N)c(N)c(N)n1 | -1.05% (inactive) | 
29 | Fc1ccc(C(OCCN2CCN(CCCc3ccccc3)CC2)c2ccc(F)cc2)cc1 | 12.4% [at 35.3 µM] (inactive) | 
30 | CCN(CC)C(=O)N[C@@H]1C=C2c3cccc4[nH]cc(c34)C[C@@H]2N(C)C1 | -4.29% [at 35.3 µM] (inactive) | 
31 | O=C1C2(Cl)C3(Cl)C4(Cl)C(Cl)(Cl)C5(Cl)C3(Cl)C1(Cl)C5(Cl)C24Cl (stereo unspecified) | 15.9% (inactive) | 
